Source: the supplement of paper PMC6555819

How the values were obtained:
Test in all cases: PBM binding z-score (relative to random genomic background probes); higher = stronger binding; sequences stand for … in GC…GCGATTGACAGCGTAGAATGAAGG
[1] = tested on: FXR:RXRa (NR concentration 270 nM, RXRa partner concentration 90 nM)
Outline: (§1)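 Binding z-scores were set against random background probes. The data came from custom Agilent 4×180K protein-binding microarrays carrying double-stranded probes with 34-nt variable regions, incubated 1 h with ligand-free nuclear receptor dimers. Partner-specific antibodies detected binding, and scanned fluorescence was regression-normalized.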

[2] = tested on: LXRa:RXRa (NR concentration 270 nM, RXRa partner concentration 90 nM)
Outline: as §1

[3] = tested on: LXRa homodimer (NR concentration 270 nM)
Outline: as §1

[4] = tested on: LXRb:RXRa (NR concentration 270 nM, RXRa partner concentration 90 nM)
Outline: as §1

[5] = tested on: PPARa:RXRa (NR concentration 270 nM, RXRa partner concentration 90 nM)
Outline: as §1

[6] = tested on: PPARg:RXRa (NR concentration 180 nM, RXRa partner concentration 90 nM)
Outline: as §1

[7] = tested on: PPARg:RXRa 270nM:90nM, anti-RXR (NR concentration 270 nM, RXRa partner concentration 90 nM)
Outline: as §1

[8] = tested on: PPARg:RXRa 30nM:10nM, anti-RXR (NR concentration 30 nM, RXRa partner concentration 10 nM)
Outline: as §1

[9] = tested on: PPARg:RXRa 90nM:30nM, anti-RXR (NR concentration 90 nM, RXRa partner concentration 30 nM)
Outline: as §1

[10] = tested on: PPARg:RXRa DBDmut IVT, anti-RXR (DBD mutation: RXRa K156A/R161A, NR concentration 270 nM, RXRa partner concentration 90 nM)
Outline: as §1

[11] = tested on: PPARg:RXRa IVT, anti-PPARg (NR concentration 270 nM, RXRa partner concentration 90 nM)
Outline: as §1

[12] = tested on: PPARg homodimer (NR concentration 180 nM)
Outline: as §1

[13] = tested on: PXR:RXRa (NR concentration 270 nM, RXRa partner concentration 90 nM)
Outline: as §1

[14] = tested on: PXR homodimer (NR concentration 270 nM)
Outline: as §1

[15] = tested on: RARa:RXR (NR concentration 270 nM, RXRa partner concentration 90 nM)
Outline: as §1

[16] = tested on: RARa homodimer (NR concentration 270 nM)
Outline: as §1

[17] = tested on: RARb:RXRa (NR concentration 270 nM, RXRa partner concentration 90 nM)
Outline: as §1

Sequence	PBM binding z-score [1]	PBM binding z-score [2]	PBM binding z-score [3]	PBM binding z-score [4]	PBM binding z-score [5]	PBM binding z-score [6]	PBM binding z-score [7]	PBM binding z-score [8]	PBM binding z-score [9]	PBM binding z-score [10]	PBM binding z-score [11]	PBM binding z-score [12]	PBM binding z-score [13]	PBM binding z-score [14]	PBM binding z-score [15]	PBM binding z-score [16]	PBM binding z-score [17]
CAGAGTAGGTTACGAGGGGGCATTCAGTGCGAAT	3.11	7.18	2.11	6.23	3.54	3.69	4.37	2.05	3.3	5.73	5.83	1.94	4.86	6.24	2.83	1.21	2.45
TCGAGTAGGTTACGGCGGCATTCAGGGATGAAGA	-0.0492	0.356	-0.342	0.0226	1.32	0.838	1.73	1.18	1.43	3.16	2.85	-0.171	-0.0606	-0.885	0.128	-1.2	0.794
CTATGTAGGTTAAGGGGGTCAATCAGTTTGAAAG	4.51	4.86	1.5	5.67	5.86	8.09	7.41	5.18	7.66	7.42	7.48	2.63	5.16	7.48	5.23	0.971	3.41
TCTAGTAGGTTACGGGGGCATTCAGGGATGAAGA	3.33	3.71	1.27	5.76	4.95	8	6.8	5.71	6.87	6.73	7	2.93	3.79	2.71	3.63	1.37	3.21
CTATGTAGGCTAAGGGGGTCATTCAGTTTGAAAG	3.71	3.81	0.999	5.74	5.31	5.77	6.41	3.65	6.14	5.39	5.71	1.72	5.12	8.71	5.12	0.465	2.69
CTGAGTAGGTTACGAGGGGGCATTCAGTGCGAAT	1.65	7.17	2.04	6.26	3.73	4.46	4.41	1.42	3.41	6.01	6.11	1.78	4.54	4.99	3	0.52	2.26
CTATGTAGGTTAAGGGGGACATTCAGTTTGAAAG	1.22	1.63	0.816	3.58	5.12	8.82	8.59	7.64	9.61	7.33	7.62	2.11	2.48	5.75	1.65	1.11	2.1
TCGAGTAGGTTACGGAGGCATTCAGGGATGAAGA	0.282	0.497	-0.597	0.121	1.57	1.39	1.81	1.08	1.75	3.09	3.05	0.325	0.0271	-0.388	0.547	-0.666	0.731
TCGCGTAGGTTACGGGGGCATTCAGGGATGAAGA	2.62	3.1	0.819	5.1	4.31	4.62	4.92	3.28	3.93	2.78	4.58	1.25	3.16	1.49	3.42	0.315	2.72
TCGAGTAGGTTACGGGGGTATTCAGGGATGAAGA	1.78	2.4	0.457	4.07	3.45	4.49	4.53	2.64	3.61	4.5	5.38	1.51	2.09	0.83	2.49	0.925	2.07
TCGAGTAGGTTACGGGGGCATTTAGGGATGAAGA	3.13	3	0.674	5.04	4.52	6.04	5.65	2.96	4.66	5.1	5.8	1.44	3.25	1.54	3.29	0.213	2.56
CTATGTAGGTTAAGGGGGTCATTCAGTTTGAAAG	5.62	5.08	3.54	6.24	6.31	9	7.99	6.08	8.01	7.67	7.74	3.66	6.09	11.4	5.93	1.81	3.73
CTATGTAGGTTAAGGGGGTCATTCCGTTTGAAAG	4.77	5.26	3.1	6.22	6.1	8.1	7.77	5.98	7.6	7.72	7.69	3.57	5.52	4.83	5.89	1.49	3.33
CTATGTAGGTTAAGGGTGTCATTCAGTTTGAAAG	0.954	1.2	0.0163	1.33	4.61	8.17	7.44	6.35	8.04	7.72	7.59	1.32	1.38	0.641	1.5	0.262	1.56
CCGACTAGGTTACGAGGGGGCATTCAGTGCGAAT	2.03	6.99	1.82	6.19	3.16	2.68	3.48	1.66	2.47	4.63	4.93	1.66	4.6	5.23	2.64	0.38	2.02
CTATGTAGGTTAAGGGGGTCATTCAATTTGAAAG	5.04	4.74	2.45	6.26	6.18	8.92	7.74	5.91	8.06	7.02	7.79	5.83	5.67	3.88	5.82	1.49	3.55
CCGAGTAGGTTGCGAGGGGGCATTCAGTGCGAAT	1.26	2.94	0.489	4.71	2.73	0.173	1.85	0.127	1.53	1.37	2.13	0.668	3.67	4.85	2.34	0.292	1.57

Sequence	PBM binding z-score [1]	PBM binding z-score [2]	PBM binding z-score [3]	PBM binding z-score [4]	PBM binding z-score [5]	PBM binding z-score [6]	PBM binding z-score [7]	PBM binding z-score [8]	PBM binding z-score [9]	PBM binding z-score [10]	PBM binding z-score [11]	PBM binding z-score [12]	PBM binding z-score [13]	PBM binding z-score [14]	PBM binding z-score [15]	PBM binding z-score [16]	PBM binding z-score [17]
CCAAGTAGGTTACGAGGGGGCATTCAGTGCGAAT	3.42	7.37	1.65	6.39	4.05	4.83	4.89	2.33	3.81	6.86	6.44	2.19	5.04	6.14	3.18	1.41	2.52
CTATGTAGGTTAAGGGGGTCATGCAGTTTGAAAG	5.42	4.98	1.95	6.22	6.35	9.11	8	6.71	8.07	7.51	7.75	4.7	5.74	8.41	6	1.78	3.79
CCGAGTAGCTTACGAGGGGGCATTCAGTGCGAAT	0.729	1.73	0.701	3.62	1.77	-0.443	0.5	-0.877	-0.359	0.648	0.528	0.745	2.64	5.04	1.67	-0.103	0.8
CCGAGTAGGTTACGAGGGGGCATTCCGTGCGAAT	2.81	7.17	1.62	6.21	3.36	1.77	2.96	0.628	1.69	4.52	4.42	1.68	4.37	0.912	2.94	0.747	2
CCGAGTAGGTTACGAGGGGGCATTCAGTGCGAAT	2.35	6.98	1.84	6.35	3.42	2.22	3.3	1.24	2.55	4.8	4.49	2.04	5.02	6.02	3.43	0.391	2.2
TCGAGTAAGTTACGGGGGCATTCAGGGATGAAGA	1.79	1.83	0.43	4.1	2.64	1.06	1.98	1.45	1.77	1.55	3.02	0.93	2.63	1.19	2.22	0.119	1.34
CCGAGTAGGTTACGAGGGGGCATTCACTGCGAAT	2.07	7.18	1.26	6.21	3.49	2.33	3.18	1.02	2.85	4.81	4.25	1.02	4.44	0.728	2.66	0.267	2.12
CCGAGTAGGTTACGCGGGGGCATTCAGTGCGAAT	3.18	6.77	1.34	6.01	3.32	2.36	3.3	1.11	2.24	4.28	4.82	1.38	5.72	7.61	3.67	0.0169	2.29
TCGAGTACGTTACGGGGGCATTCAGGGATGAAGA	2.24	1.79	-0.186	3.82	2.44	0.609	1.72	1.42	1.85	1.28	2.5	0.453	2.92	1.24	1.86	0.239	1.38
CTATGTCGGTTAAGGGGGTCATTCAGTTTGAAAG	4.86	5.24	4.38	6.42	5.65	5.4	6.26	3.98	5.7	4.49	5.96	6.84	5.84	8.33	5.76	4.21	3.57
TCGAGTAGGTTACGGGGGCATTCCGGGATGAAGA	2.68	2.91	0.0862	4.94	4.29	5.89	5.67	2.85	4.91	4.92	5.8	1.57	3.08	1.1	3.14	0.0892	2.51
TCGAGTAGGTTACGGGGGCAATCAGGGATGAAGA	1.97	2.28	0.238	4.49	4.14	6.62	5.6	3.37	4.85	4.86	6.27	1.35	2.64	0.755	2.99	-0.0158	2.43
CTACGTAGGTTAAGGGGGTCATTCAGTTTGAAAG	5.02	5.26	2.48	6.14	5.67	4.41	5.7	2.76	4.84	2.95	4.54	2.77	5.94	11.4	6.06	0.985	3.63
CTATGTAGGTTAAGGGGGTCATACAGTTTGAAAG	5.2	5.02	1.99	6.22	6.21	8.81	8.13	6.16	8.11	7.64	7.1	3.8	5.63	8.43	5.95	2.55	3.77
CCGAGTAGGTTACGTGGGGGCATTCAGTGCGAAT	2.27	7.98	1.53	6.74	3.6	1.87	3.65	0.89	2.73	4.47	4.6	0.555	5.23	6.32	2.42	0.183	2.09
CCGAGTAGGTTTCGAGGGGGCATTCAGTGCGAAT	1.41	2.96	1.18	4.53	2.37	-0.183	1.67	0.107	1.44	2.27	2.41	1.58	3.09	5.29	1.88	0.558	1.28
